High-throughput results as filed in PubChem BioAssay.
An excerpt weighted towards active compounds, which were near 2.6% of everything screened.
14-3-3 Bad PPI: inhibitors of 14-3-3 zeta/Bad binding, primary screen, biochemical, TR-FRET, bovine 14-3-3 zeta | 14-3-3 protein zeta/delta (Bos taurus), P63103 | TR-FRET 14-3-3zeta/Dy647-pBad peptide displacement, 1 h | inhibition, % at 21.7 µM | 0.71% of 220,000 active;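 active = inhibition above about 70%, limit read from the data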;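 also: 0% = full 14-3-3 plus peptide FRET controls and 100% = background without 14-3-3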
Target sequence (P63103 whole entry, looked up): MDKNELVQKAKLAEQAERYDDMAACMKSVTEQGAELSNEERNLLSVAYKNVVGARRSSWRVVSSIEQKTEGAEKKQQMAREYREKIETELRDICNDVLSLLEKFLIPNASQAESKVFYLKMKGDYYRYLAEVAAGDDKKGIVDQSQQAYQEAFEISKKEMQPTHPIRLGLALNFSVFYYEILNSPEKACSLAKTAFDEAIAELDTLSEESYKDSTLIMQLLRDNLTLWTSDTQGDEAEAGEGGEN
MCL1-BIM inh: inhibitors of MCL1 binding to BIM-BH3, primary screen, biochemical, fluorescence polarization. Induced myeloid leukemia cell differentiation protein Mcl-1 (Homo sapiens), Q07820. GST-MCL1 / FITC-Bim-BH3 fluorescence polarization. inhibition, % at 10.9 µM. 0.68% of 320,000 active;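 active = inhibition above the mean inhibition of all tested compounds plus 3 SD, set per campaign, cut at about 40% in these data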;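 also: 0% = DMSO wells and 100% = unlabeled Bim-BH3 peptide control; higher means more loss of mP so more displacement of Bim peptide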
Bim-Mcl-1: inhibitors of Bim peptide binding to Mcl-1, primary screen, biochemical, bead-based flow cytometry, multiplex. Induced myeloid leukemia cell differentiation protein Mcl-1 (Homo sapiens), Q07820. Bim peptide-Mcl-1 binding. inhibition, % at 10 µM. 0.1% of 190,000 active; in the data active = inhibition above about 40%;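 also: 0% = no compound tracer wells and 100% = peptide blocker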
eIF4E 4G PPI: eIF4E–eIF4G protein interaction inhibitors, primary screen, biochemical, uHTS, TR-FRET, eIF4GI fragment; TR-FRET eIF4E-eIF4GI(517-606) binding, 2 h; inhibition, % at 21.7 µM; 0.37% of 220,000 active; AID 782, 2007;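 active = inhibition above about 30%, limit read from the data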;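 also: 0% = full FRET control wells and 100% = background wells lacking eIF4GI fragment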
Mcl1 Noxa PPI: Mcl-1/Noxa binding inhibitors, primary screen, biochemical, TR-FRET, 1536-well | Induced myeloid leukemia cell differentiation protein Mcl-1 (Homo sapiens), Q07820 | TR-FRET Mcl-1/Noxa peptide binding, 2 h | inhibition, % at 21.7 µM | 1.5% of 220,000 active | AID 1022, 2008;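 active = compounds that cut the protein-peptide binding signal by more than 50% relative to plate controls in a single-dose test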;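 also: His-tagged Mcl-1 with rhodamine Noxa BH3 peptide and terbium anti-His antibody; 0% = Mcl-1 plus Noxa peptide wells and 100% = peptide-only wells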
Mcl1 Bid PPI: Mcl-1/Bid binding inhibitors, primary screen, biochemical, TR-FRET, 1536-well. Induced myeloid leukemia cell differentiation protein Mcl-1 (Homo sapiens), Q07820. TR-FRET Mcl-1/Bid-Dy647 peptide binding. inhibition, % at 21.7 µM. 0.97% of 220,000 active;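 active = compounds that cut the binding signal by more than half at the single screening dose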;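 also: His-tagged Mcl-1 with europium anti-His antibody binding Bid BH3 peptide; 0% = Mcl-1 plus peptide wells and 100% = peptide-only wells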
The depositor's hits bear a star; . = no result shown; [ ] = remark or other dose.

SMILES | 14-3-3 Bad PPI | MCL1-BIM inh | Bim-Mcl-1 | eIF4E 4G PPI | Mcl1 Noxa PPI | Mcl1 Bid PPI
CCN(CC)c1ccc(NC(=O)Cn2ncc3c(C)n(Cc4ccccc4F)c(C)c3c2=O)c(C)c1 | 48 | -13 | 3 | 23 | 64* | 65*
Cc1ccc(CC2CC(=O)N(CCc3ccccc3)C2=O)cc1 (configuration not stated) | -7 | 0 | -4 | 6 | -9 | -49
O=C(/C=C/c1ccccc1)N(Cc1cccc(Cl)c1)C1CCS(=O)(=O)C1 (configuration not stated) | -5 | -4 | . | -3 | -18 | -41
CNC(=O)c1nnn(Cc2ccccc2)c1NC(=O)C(F)(F)F | 77* | 0 | 0 | -7 | 11 | -6
O=S(=O)(c1ccc(C2CCCCC2)cc1)N1CCOCC1 | -3 | -3 | 0 | -1 | 4 | 3
CC(=O)Nc1ccc(Nc2cc(C)nc3c(-c4ccccc4)cnn23)cc1 | 0 | 8 | -4 | 1 | 7 | -20
O=C(c1cccnc1)N1CCN(Cc2cccc(F)c2)CC1 | 75* | 7 | 0 | 20 | -23 | 3
COc1ccc(/C=C/C(=O)OCC(=O)Nc2ccc(N3CCOCC3)cc2)cc1 | 11 | 1 | 0 | -2 | -3 | -1
CCOC(=O)CCCNC(=O)CCNC(=O)c1ccc(OCC)cc1 | 0 | 9 | -1 | -2 | 66* | -12
COc1cc(NC(=O)C2CCC(CNS(=O)(=O)c3csc(C(N)=O)c3)CC2)cc(OC)c1 (configuration not stated) | . | 0 | . | . | . | .
CCn1c(SCC(=O)NCc2ccc3c(c2)OCO3)nnc1-c1cccs1 | -12 | 5 | -5 | 68* | -2 | -4
CC(C)Oc1ccc(S(=O)(=O)N2CCOCC2)cc1NC(=O)c1ccc(N2CCCC2=O)cc1 | . | -4 | . | . | . | .
Cc1cc(C)c(NC(=O)COC(=O)c2cccc3c2C(=O)c2ccccc2C3=O)c(C)c1 | -7 | 9 | 4 | 2 | 4 | -3
O=C(N/N=C/c1c(O)n(-c2ccccc2Cl)c(=O)c2ccccc12)c1cccnc1 | -19 | . | 0 | 1 | 55* | -86
COC(=O)c1nn(-c2ccccc2)c(=O)cc1Oc1ccccc1 | -8 | -2 | -4 | 0 | -6 | -11
CCC(C)(C)NC(=O)c1ccc(S(=O)(=O)N2CCCCCC2)cc1 | 7 | 2 | -2 | 0 | 0 | -9
O=C(CCCSc1ccccc1)Nc1nc(-c2ccco2)c(-c2ccco2)s1 | -2 | 22 | -1 | 0 | 52* | -6
CC(=O)c1ccc(NC(=O)CSc2n[nH]c(-c3cccnc3)n2)cc1 | . | 1 | . | . | . | .
COc1ccccc1-c1nnc(NC(=O)c2ccc3c(c2)OCO3)s1 | 71* | -2 | -2 | 9 | 14 | 63*
COc1ccc(NC(=O)CN(C)C(=O)c2cc3c(s2)CCCCC3)cc1 | . | -1 | . | . | . | .
O=C(NCc1ccccc1)C1=C[C@@H](c2coc3ccccc3c2=O)C[C@@H](OCCCCO)O1 | -3 | 5 | -3 | 0 | -5 | -8
CC(C)c1ccc(NC(=O)c2ccc3c(c2)C(=O)N(Cc2cccnc2)C3=O)cc1 | . | -4 | . | . | . | .
COc1ccc2cc3c(N)nn(C(=O)Cc4ccc(Cl)cc4)c3nc2c1 | 28 | 5 | 0 | -2 | 25 | 66*
O=C(c1ccc2c(c1)OCO2)[C@@H]1[C@@H]2C(=O)N(C3CCCCC3)C(=O)[C@@H]2C2c3ccccc3C=CN21 (some centres not stated) | -18 | . | 0 | -5 | -3 | -13
O=C(c1cccs1)[C@@H]1[C@@H]2C(=O)N(Cc3ccc4c(c3)OCO4)C(=O)[C@@H]2C2c3ccccc3C=CN21 (some centres not stated) | -13 | 43* | -3 | -20 | -7 | -75
Cc1cc(S(=O)(=O)Nc2ccc(C(=O)NCc3cccnc3)cc2)ccc1F | . | 5 | . | . | . | .
Cc1ccc(OCC(=O)NCc2ccco2)c([N+](=O)[O-])n1 | -6 | 3 | -3 | -6 | 8 | 80*
O=C(CN1C(=O)COc2ccccc21)N(Cc1ccc2c(c1)OCO2)CC1CCCO1 (configuration not stated) | -7 | 12 | -4 | 15 | -3 | 100*
Cc1ccc(OCC(=O)O/N=C(\N)Cc2ccc([N+](=O)[O-])cc2)cc1C | 5 | -4 | . | 40* | 2 | -6
